# Only some compounds are listed: those with a hit (about 16% of all), similar ones and a draw of the others.
# TDP1 cell CPT – qHTS for Inhibitors of human tyrosyl-DNA phosphodiesterase 1 (TDP1): qHTS in cells in presence of CPT; chicken DT40 Tdp1-/-;hTDP1 cells + 20 nM CPT, ATP luminescence, 48 h; Potency, µM (highest dose often 46.2 µM), inactives show at the top dose activity change, negative = growth inhibition, actives largely listed as inhibitors; 420,000 compounds, 12% hits; also: potency is read from the fitted curve at half-maximal effect; % is scaled to controls: 0 for no effect and ±100 for the full control effect; nearly all actives have a fitted effect of over 55% in size
#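 Chicken DT40 Tdp1-/- cells stably complemented with human TDP1 were seeded at 400 cells/well in medium containing 20 nM camptothecin, exposed to pin-transferred compounds, and grown at 37 °C for at least 48 hr. Viability was read as ATP luminescence.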
# TDP1 block – qHTS Assay for Inhibitors of Tyrosyl-DNA Phosphodiesterase (TDP1). recombinant TDP1, AlphaScreen DNA substrate cleavage. 350,000 compounds, 0.28% hits. AID 485290, 2010. Potency, µM (doses to about 130 µM), inactives show at the top dose activity change, negative = inhibition, usual class: inhibitors. Tyrosyl-DNA phosphodiesterase 1 (Homo sapiens), Q9NUW8; also: potency is read from the fitted curve at half-maximal effect; % is scaled to controls: 0 for no effect and ±100 for the full control effect; nearly all actives have a fitted effect of over 40% in size
# Target sequence (Q9NUW8 whole entry, looked up): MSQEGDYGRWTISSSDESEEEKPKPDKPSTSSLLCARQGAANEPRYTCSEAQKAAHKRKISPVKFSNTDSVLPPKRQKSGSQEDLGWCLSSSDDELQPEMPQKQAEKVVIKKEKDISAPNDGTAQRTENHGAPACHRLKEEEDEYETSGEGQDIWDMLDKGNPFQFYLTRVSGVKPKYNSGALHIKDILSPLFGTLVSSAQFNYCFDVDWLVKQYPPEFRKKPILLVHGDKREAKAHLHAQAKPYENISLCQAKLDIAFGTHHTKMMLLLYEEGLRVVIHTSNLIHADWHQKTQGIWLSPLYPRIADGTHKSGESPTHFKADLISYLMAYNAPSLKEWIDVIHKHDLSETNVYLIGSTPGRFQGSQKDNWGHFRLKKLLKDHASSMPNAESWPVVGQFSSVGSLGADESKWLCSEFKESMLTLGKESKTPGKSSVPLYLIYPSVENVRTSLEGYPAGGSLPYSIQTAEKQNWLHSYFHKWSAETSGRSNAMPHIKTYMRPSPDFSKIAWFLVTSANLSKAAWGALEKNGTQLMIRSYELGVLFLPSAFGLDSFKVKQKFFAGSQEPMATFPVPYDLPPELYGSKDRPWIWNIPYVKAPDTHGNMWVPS
#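 E. coli-derived human Tdp1, 1 nM final. Cpd preinc 15 min RT; substrate 15 nM final, 5 min RT; AS bead mix 10 ug/ml final, 10 min RT. Signal loss = tyrosine-FITC cleavage. No-enzyme wells = max signal.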
# uPA generation – qHTS for Inhibitors of Cell Surface uPA Generation; cell surface uPA generation assay, qHTS; Potency, µM (titrated, usually from 38.3 µM), for inactives: at the top dose activity change, negative = inhibition, actives largely listed as inhibitors; 330,000 compounds, 0.31% hits; active = well fitted inhibition curve with a large enough effect; inconclusive = small, poorly fitted or top-dose-only effect; inactive = no such curve, though single readings can be large or run the other way; tested in mouse RAW 264.7 cells; also: potency is read from the fitted curve at half-maximal effect; % is scaled to controls: 0 for no effect and ±100 for the full control effect; nearly all actives have a fitted effect of over 55% in size
# miR-21 act – qHTS Assay for Modulators of miRNAs and/orActivators of miR-21. HeLa miR-21 FLuc reporter, luciferase, 48 h. Potency, µM (titrated, usually from 38.3 µM), without a hit: at the top dose activity change, positive = activation, actives largely listed as activators. 340,000 tested, under 10 active. AID 2288, 2010;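 also: % of control where 0% means no effect; miR-21 action dims this reporter so a rising signal means less miR-21 action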
#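 HeLa cells stably expressing CMV-driven firefly luciferase with a downstream miR-21 binding sequence, endogenously expressing miR-21, were treated with titrations (up to about 40uM final) for 48 hours at 37 degree Celsius. Luciferase luminescence was read after lysis.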
# TDP1 cell noCPT – qHTS for Inhibitors of human tyrosyl-DNA phosphodiesterase 1 (TDP1): qHTS in cells in absence of CPT | DT40 Tdp1-/- hTDP1 cells, no CPT, ATP luminescence, 48 h | Potency, µM (top dose mostly 46.2 µM), without a hit: top-dose activity change, negative = growth inhibition, most hits filed as inhibitors | 420,000 compounds, 15% hits; also: potency is read from the fitted curve at half-maximal effect; % is scaled to controls: 0 for no effect and ±100 for the full control effect; nearly all actives have a fitted effect of over 55% in size
#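 Readout: luminescence from CellTiter-Glo after 30 min in the dark at RT. Cells: DT40 Tdp1-/- with stable hTDP1, 400/well. Exposure: compounds alone, ≥48 hr, 37 °C.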
# * = called active by the depositor; u = inconclusive; x = no result given; ! = repeats disagree; [ ] = remark or other dose. Unless noted, calls follow the shape of the dose curve; as a rule, active = well fitted curve in the direction sought with a large enough effect; inconclusive = small, poorly fitted or top-dose-only effect, or another doubt; inactive = no such curve, though single readings can be large; an effect the other way counts as inactive or inconclusive.
SMILES,TDP1 cell CPT,TDP1 block,uPA generation,miR-21 act,TDP1 cell noCPT
CC(Sc1ccccc1)C(=O)Nc1cccc(N(C)S(C)(=O)=O)c1 (stereo not given),-16.5%,2.0%,12.3%,-11.4%,-13.8%
N#CC(=C1C=CC(=NO)C(Cl)=C1)c1ccc(Cl)cc1,4.61µM*,x,-7.6%,x,3.66µM*
COc1ccc(C2CC2/C(=N/OC(=O)c2cccs2)c2ccccc2)cc1 (stereo not given),-17.5%,-2.0%,-1.2%,-52.6%,-22.3%
COc1ccc2oc(=O)c(-c3csc(Nc4cccc(O)c4)n3)cc2c1,u,0.6%,-1.2%,-35.2%,16.4µM*
C[C@H]1CN=C(Nc2ccccc2)N1CCCC1CCCC1,18.4µM*,x,u,11.2%,16.4µM*
COc1ccc(CCNC(=S)Nc2cc(C)cc(C)c2)cc1,u,5.7%,3.6%,0.8%,23.1µM*
COc1ccc2ccccc2c1CN1CCN(C(=O)c2ccccc2)CC1,u,5.1%,-0.8%,-1.3%,14.6µM*
O=S(=O)(NCCc1csc(-c2ccc(C(F)(F)F)cc2)n1)c1ccc2c(c1)OCCO2,18.4µM*,3.3%,9.1%,7.9%,14.6µM*
CCn1c(SCc2c(F)cccc2Cl)nnc1-c1ccco1,u,6.5%,-14.0%,-23.8%,18.4µM*
CC1CCN(CC(=O)N2CCN(c3ccccc3)CC2)CC1,0.2%,2.7%,2.1%,-3.6%,-0.4%
COc1ccc(C2CC(c3ccccc3)n3nc(NC(=O)c4cccs4)nc3N2)cc1 (stereo not given),0.6%,13.2%,-4.2%,-9.7%,u
C[C@H]1CN=C(Nc2ccccc2)N1CCC1CCCCC1,18.4µM*,x,-24.0%,8.8%,u
c1ccc(-c2ccc(N3CCCC4(CCNCC4)C3)cc2)cc1,5.8µM*,x,x,x,2.59µM*
Cc1ccc(N2C(=O)CSC2c2c(F)cccc2Cl)cc1 (stereo not given),u,1.0%,-2.2%,-0.3%,-27.3%
CCn1cc(C(C)NC(=O)Nc2ccccc2C(=O)OC)c(C)n1 (stereo not given),21.7%,2.5%,-4.5%,-6.5%,-16.2%
CCOc1ccc2nc(NC(=O)c3ccccn3)sc2c1,0.82µM*,x,-6.9%,27.6%,0.651µM*
COCCN(C(=O)COC(=O)/C=C/c1ccc(SC)cc1)c1c(N)n(Cc2ccccc2)c(=O)[nH]c1=O,-19.5%,x,-2.8%,x,-4.2%
Cc1cc(C)nc(-n2nc(C)cc2NC(=O)CN2CCCC2)n1,-2.3%,0.0%,11.0%,-4.3%,-4.1%
O=C(NCC1CCCO1)c1ccc2c(c1)ncn2-c1cccc(F)c1 (stereo not given),-9.7%,2.0%,-1.2%,-24.0%,-12.0%
COc1ccc(NC(=O)COc2cccc3c2OC(C)(C)C3)cc1OC,20.6µM*,-0.1%,u,x,13µM*
C[C@H]1[C@H](C)CC[C@]2(C(=O)O)CC[C@]3(C)C(=CC[C@@H]4[C@@]5(C)C[C@@H](O)[C@H](O)C(C)(C)[C@@H]5CC[C@]43C)[C@H]12,u,5.5%,-7.7%,-1.3%,u
CC1CC(C)C(=O)C(C(CC2CC(=O)NC(=O)C2)OC(=O)CC(=O)c2ccccc2)C1 (stereo not given),0.366µM*,x,-7.3%,x,0.411µM*
Nc1ccc2c(c1)sc1ccccc12,0.9%,-2.6%,-4.3%,-72.6%,-4.5%
Cc1ccc(NC(=O)c2cc(-c3ccccc3)nn2-c2ccccc2)c(Br)c1,14.6µM*,0.0%,1.8%,-3.1%,u
Cc1cc(SCC(=O)N/N=C/c2ccc(O)c(O)c2)nc2ccccc12,u,x,-10.8%,-3.3%,u
Fc1ccc(-c2nnc3ccc(N4CCc5ccccc5C4)nn23)cc1,9.2µM*,3.9%,u,-8.2%,8.2µM*
CC[C@@]12C(=O)N(c3ccc(C)cc3)C(=O)N1[C@H](c1ccc(OC)cc1)[C@@H]1C(=O)N(C(C)(C)C)C(=O)[C@@H]12,12.6%,x,19.1%,-8.9%,1.1%
CCc1ccc(-c2nc(CN3CCCC(C(=O)NCc4ccccc4Cl)C3)c(C)o2)cc1 (stereo not given),6.51µM*,6.9%,x,26.0%,4.61µM*
CCOc1cccc2sc(=NC(=O)CCS(=O)(=O)c3ccccc3)n(CC)c12,u,1.0%,-16.6%,8.6%,11.6µM*
